In PubChem BioAssay (NCATS):
Values without a mark were called inactive. Calls follow the shape of the dose curve; as a rule, active = well fitted curve in the direction sought with a large enough effect; inconclusive = small, poorly fitted or top-dose-only effect, or another doubt; inactive = no such curve, though single readings can be large; an effect the other way counts as inactive or inconclusive. Records with an inconclusive call do not appear.

Experiment: qHTS assay for measurement of the activity of small molecule inhibitors on Zika virus induced Caspase-3 activity in human astrocytoma cells (AID 1224859);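 also: plate controls were ZIKV-infected untreated cells for no effect and uninfected cells for full effect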
Settings: SNB-19 ZIKV-induced caspase-3/7, luminescence, 6 h; series mostly up to 45.7 µM; activity change, negative = inhibition: at the top concentration
Outline: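 Readout is luminescence from Caspase-Glo 3/7 added after a 6 h ZIKV infection (2 FFU/cell) of compound-pretreated (1 h) SNB-19 cells; data expressed as % inhibition versus uninfected and infected wells.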

Row | Structure (SMILES) | activity change, negative = inhibition
1 | CCC(C(=O)OCCN1CCOC(c2ccccc2)C1C)c1ccccc1 (stereo not given) | 22.5%
2 | COC(=O)/C=C\C(=O)OC | -5.52%
3 | Cc1ccccc1N1CCN(CCc2nnc3n2CCCC3)CC1 | 2.34%
4 | C=CCNc1nc(NCC=C)nc(N2CCN(C(c3ccc(F)cc3)c3ccc(F)cc3)CC2)n1 | 8.24%
5 | OCc1cccnc1 | 2%
6 | O=C(O)[C@@H](O)[C@H](O)[C@H](O)[C@@H](O)C(=O)O | 9.19%
7 | CC(C)=CCC/C(C)=C/CC/C(C)=C/CCC(=O)OC/C=C(\C)CCC=C(C)C | 11.3%
8 | OC1(c2ccc(Cl)c(C(F)(F)F)c2)CCN(CCCC(c2ccc(F)cc2)c2ccc(F)cc2)CC1 | 141%
9 | Cc1cc(C(C)(C)C)c(O)c(C(C)(C)C)c1 | -1%
10 | CCc1cc2cc(OC)c(OC)cc2c(Cc2ccccc2)n1 | 10.7%
11 | Cc1nc2n(c(=O)c1CCN1CCC(C(=O)c3ccc(F)cc3)CC1)CCS2 | 16.1%
12 | COc1cc2c(cc1OC)CN(C(=O)[C@H](C)N[C@@H](CCc1ccccc1)C(=O)O)[C@H](C(=O)O)C2 | -15.5%
13 | CCOc1c(N2CCOCC2)cnn(C)c1=O | 3.53%
14 | Cc1ccc(C(=O)Oc2ccc(C(O)CNC(C)(C)C)cc2OC(=O)c2ccc(C)cc2)cc1 (stereo not given) | -9.01%
15 | Nc1ccc([N+](=O)[O-])c(C(F)(F)F)c1 | 4.07%
16 | CCCCCCCC(=O)[O-].CCCCCCCC(=O)[O-].[Zn+2] | 23%
17 | COc1ccc([C@@H]2Sc3ccccc3NC(=O)[C@@H]2O)cc1 | 30.9%
18 | O=C(O)c1cn(C2CC2)c2cc(Cl)c(F)cc2c1=O | 8.17%
19 | CCOC(=O)C(O)c1ccccc1 (stereo not given) | 11.9%

Row | Structure (SMILES) | activity change, negative = inhibition
20 | CO[C@@]1(NC(=O)CSC[C@@H](N)C(=O)O)C(=O)N2C(C(=O)O)=C(CSc3nnnn3C)CS[C@@H]21 | -13.8%
21 | CC(C)N(CCC(=O)c1ccc2ccccc2c1)Cc1ccccc1 | 11.3%
22 | CSc1ccc(/C=C2/C(C)=C(CC(=O)O)c3cc(F)ccc32)cc1 | -3.46%
23 | CCOc1ccccc1OCC1CNCCO1 (stereo not given) | -6.14%
24 | Nc1nc(=O)n([C@@H]2O[C@H](CO)[C@@H](O)[C@@H]2F)cc1I | 0.331%
25 | O=c1[nH]sc2cc(Cl)ccc12 | 7.67%
26 | NC(=O)COCCN1CCN(C(c2ccccc2)c2ccc(Cl)cc2)CC1 (stereo not given) | 3.63%
27 | COc1ccc2cc(C=O)ccc2c1 | 12.9%
28 | N#CSCC(=O)O | -8.65%
29 | CC1(C)OC(=O)Nc2ccc(Br)cc21 | 2.22%
30 | O=C(c1cc(O)c(O)c(O)c1)c1ccc(O)c(O)c1O | -1.31%
31 | NS(=O)(=O)c1ccc(N2CCCCS2(=O)=O)cc1 | -2.05%
32 | Cn1c(=O)c2c(ncn2CC(=O)O)n(C)c1=O | -9.13%
33 | C/C(=N/NC(=O)c1ccncc1)C(=O)O | 13.3%
34 | CCOC(=O)c1ccc(NC(=O)CN2CCCCC2)cc1 | 0.442%
35 | Oc1cccc2[nH]ccc12 | 13.6%
36 | NC(=O)NC1N=C([O][Al])NC1=O (stereo not given) | -1.7%
37 | O=C1CC[C@H](C(=O)N2CCCCC2)N1 | -17.3%

Experiment: P-glycoprotein substrates identified in KB-8-5-11 adenocarcinoma cell line, qHTS therapeutic library screen (AID 1346987); also: % is scaled to controls: 0 for no effect and ±100 for the full control effect; nearly all actives have a fitted effect of over 65% in size
Settings: KB-8-5-11 (P-gp overexpressing) viability, CellTiter-Glo, 72 h; series mostly up to 44.5 µM; activity change, negative = cytotoxicity: at the top concentration; outcome: at the top concentration
Outline: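 P-gp-mediated resistance screen: KB-8-5-11 cells treated 72 h with compounds in dose-response. CellTiter-Glo viability.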

Row | Structure (SMILES) | activity change, negative = cytotoxicity
38 | Cc1ccccc1N1CCN(CCc2nnc3n2CCCC3)CC1 | -24%
39 | OCc1cccnc1 | -9.83%
40 | O=C(O)[C@@H](O)[C@H](O)[C@H](O)[C@@H](O)C(=O)O | -4.74%
